A selection: hits, their analogues and other compounds. The true share with any hit is near 6.2%.
HCMV inh – qHTS Assay for inhibitors of the human cytomegalovirus (HCMV). HFF cells, HCMV-luciferase reporter, 72 h; active compounds read low. activity change, negative = inhibition, % at 57.5 µM. 410,000 compounds, 4.5% hits. AID 1259415, 2018; in the data active means activity change below about -60%; inconclusive means no clear call, values can overlap the other calls; inactive means above about -39%
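Two-dose cell screen: HFF monolayers treated with compounds and infected with luciferase-expressing HCMV at 1 PFU/cell, 72 h at 37C, then lysed for luciferase measurement.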
Marburg entry inh – qHTS for inhibitors of binding or entry into cells for Marburg Virus; AID 540276, 2011; Potency, µM (highest dose often 37.8 µM), for inactives: top-dose activity change, negative = inhibition, most hits filed as inhibitors; Marburg virus pseudotyped entry inhibition, cell reporter; 300,000 compounds, 1.8% hits; calls by dose curve; tested in HEK293 cells; further: potency means the concentration at half of the fitted maximal effect
LASV entry inh – qHTS for Inhibitors of binding or entry into cells for Lassa Virus; Potency, µM (series often up to 37.9 µM), inactives show at the top dose activity change, negative = inhibition, hits mostly inhibitors; 300,000 compounds, 1.2% hits; Lassa virus pseudotype entry inhibition, cell reporter; AID 540256, 2011; calls by dose curve; tested in HEK293 cells; further: potency means the concentration at half of the fitted maximal effect; nearly all actives have a fitted effect of over 50% in size
FMDV inh – High Throughput Screening for Foot and Mouth Disease Virus Antivirals; FMDV antiviral cell-based qHTS; Potency, µM (top dose mostly 57.9 µM), for the others: top-dose activity change, negative = inhibition, actives largely listed as inhibitors; 410,000 compounds, 1.2% hits; calls by dose curve; tested in HEK293T cells; further: read-out not given here; potency means the concentration at half of the fitted maximal effect; nearly all actives have a fitted effect of over 45% in size
* = called active by the depositor; ? = inconclusive; . = no result given; ! = not confirmed by another sample; [ ] = another dose, or the depositor's remark. On the % scale 0 is the no-effect control and ±100 the full control effect.

SMILES | HCMV inh | Marburg entry inh | LASV entry inh | FMDV inh
O=C(NCC1CCCC(CNC(=O)N2CCc3ccccc32)C1)N1CCc2ccccc21 (stereo not given) | 21 | 20% | 7% | -4%
COc1ccccc1C(=O)NNC1=C(C(=O)C(F)(F)F)CCC1 | -100* | ? | ? | .
COc1cccc(CN(C)C(=O)CNC(=O)c2sc3ccccc3c2Cl)c1OC | -35 | -9% | ? | 40µM*
COc1ccc(OC)c(C(=O)c2nc3c(n2O)CCCCC3)c1 | -7 | 26% | 12% | 14%
COC(=O)c1ccc(NC(=O)C2C3C=CC(C3)C2C(=O)O)cc1 (stereo not given) | -98* | . | . | -2%
CNC(=O)Oc1cccc(-c2cn3cc(OC(=O)NC)ccc3n2)c1 | 30 | ? | ? | 0%
COc1ccc(CN(C)C(=O)c2ccc(OCC(=O)Nc3cccc(C(F)(F)F)c3)c(OC)c2)cc1 | -62* | . | . | ?
CCOc1ccc2nc(N(CCN(C)C)C(=O)c3ccc4c(c3)CCCC4)sc2c1 | . | ? | ? | -21%
CCOC(=O)C(C(=O)OCC)c1cc(Br)c2noc3c2c1C(=O)c1ccccc1-3 | -106* | ? | 11µM* | 25µM*
O=C(NCc1cccnc1)c1cccnc1-c1nc2ccccc2s1 | -23 | 15% | 5% | 5%
CCCn1cc(C(=O)OCC)c(=O)c2cc(F)c(F)cc21 | 18 | ? | 10% | -6%
CC(CNC(=O)CCCn1c(=O)c2cccn2c2cccnc21)c1ccccc1 (stereo not given) | -69*! | . | 4%[46.1 µM] | 15%
CC(=O)NS(=O)(=O)c1ccc(NC(=S)NC(=O)COc2ccccc2C)cc1 | 63 | ? | -3% | 0%
CCN=c1scc(-c2ccc(F)cc2)n1/N=C/c1ccccn1 | -88* | ? | ? | -14%
COc1ccc(-c2nc(CCNC(=O)c3cccs3)cs2)cc1OC | -84* | . | ? | ?
Cc1ccc(-c2nc(CSCC(=O)NCCN3CCN(Cc4ccccc4)CC3)c(C)o2)cc1 | -65* | ? | ? | ?
Cc1ccc(C(C)NC(=S)NC2CCCCC2)c(C)c1 (stereo not given) | -78* | . | . | -25%
COc1cccc(-c2nc(NCC3CCCO3)c3ccccc3n2)c1O (stereo not given) | 33 | ? | ? | 18µM*
CCn1cnc2sc(C(=O)N(Cc3ccc(N(C)C)cc3)Cc3ccco3)c(C)c2c1=O | -18 | 5µM* | ? | -17%
O=C(Nc1ccc2c(c1)CCC2)Nc1ccccc1F | 111 | . | . | -5%
CCC(CO)Oc1cc(NCc2ccccc2)c2ncn(C(C)C)c2c1 (stereo not given) | ? | . | . | -11%
O=C(NCc1ccco1)c1ccc(Cn2c(=O)c3ccccc3n(Cc3cccc(Cl)c3)c2=O)cc1 | -34 | ? | -9% | 0%
CCCOC(=O)c1ccc(Oc2cn[nH]c2-c2ccc(OCC)cc2O)cc1 | 70 | ? | 7.9µM* | ?
CC(=O)Oc1ccc(N(C(C)=O)S(=O)(=O)c2ccc3ccccc3c2)cc1 | -71* | . | . | 10%
COc1ccc(CNc2nc(C)c([N+](=O)[O-])c(C)c2C#N)cc1 | ? | -7% | 12% | -26%
SMILES | HCMV inh | Marburg entry inh | LASV entry inh | FMDV inh
CN(C)/C=C/c1onc(-c2c(Cl)cccc2Cl)c1C#N | -13 | ? | ? | -24%
O=C(N/N=C/c1c(O)ccc2ccccc12)c1[nH]ncc1Br | -99* | ? | 16µM* | 64%
CCOc1ccc(NC(=O)/C=C/c2ccccc2)c([N+](=O)[O-])c1 | 37 | -26% | 19% | 22%
COc1ccc2[nH]c(-c3ccc(C)cc3)cc(=O)c2c1 | . | ? | 4.1µM* | -34%
Cn1cc(/C=C2\SC(=S)N(NC(=O)c3ccccc3Cl)C2=O)c2ccccc21 | -7 | 18% | 0% | 7%
O=C1CC(N2CCN(Cc3ccc(Cl)cc3)CC2)C(=O)N1CCc1ccccc1 (stereo not given) | -3 | ? | ? | ?
CCOC(=O)c1ccc(NC(=O)Cn2cc(C(=O)c3ccc(CC)cc3)c(=O)c3ccc(C)nc32)cc1 | 5 | . | -17%[46.1 µM] | -17%
Cc1cc(NC(=O)CCC(=O)N(Cc2ccccc2)C2(C(=O)NC3CCCCC3)CCCC2)no1 | ? | ? | ? | -5%
CN(CCc1ccccc1)C(=O)c1ccc(NC(=O)Cc2ccc(NC(=O)C3CCCN(C(=O)C4CCC4)C3)cc2)cc1 (stereo not given) | -70* | -6% | . | ?
COc1cccc(-c2nc3cc(SC)ccc3cc2CN(C(=O)c2csc(C)n2)C2CC2)c1 | . | . | . | 28µM*
O=C(/C=C/c1ccccc1Cl)Nc1cccc(O)c1 | 28 | . | . | -13%
CCOc1ccccc1Nc1ccnc2cc(Cl)ccc12 | ? | ? | 10µM* | -26%
CCNc1nc(NC(C)(C)C)nc(N2CCCCC2)n1 | -72* | 2µM* | ? | -29%
Nc1nc(Nc2ccccc2)nc2ccccc12 | 229 | ? | ? | -43%
CC(=O)Nc1ccc(Nc2cc(C)nc3c(-c4ccc(Cl)cc4)cnn23)cc1 | -70* | ? | ? | 11%
COc1ccc(/C=N/NC(=O)c2c(C)nc3ccc(Cl)cn23)cc1OC | -8 | . | . | -3%
CCN(C(=O)CSc1nc(C)cc(=O)[nH]1)C1CCCCC1 | -15 | 0% | 8% | -8%
Clc1ccc(-c2noc(CSc3nnc(Cc4cccs4)n3-c3ccccc3)n2)cc1 | 25 | -2% | . | -21%
Cc1nc2ccc(S(=O)(=O)NCC(=O)NCc3ccc(Cl)cc3)cc2s1 | -69*! | 6%[46.1 µM] | 3%[46.1 µM] | -8%
CC1(C)CC(NC(=O)c2coc(=O)c(Br)c2)CC(C)(C)N1 | 85 | 3% | -1% | 32µM*
CCOC(=O)C1(CCOc2ccccc2)CCN(Cc2cccc(OCCO)c2)CC1 | 62 | ? | -17% | ?
Cc1cc2nc(-c3ccc(SCC(=O)Nc4ccc5c(c4)OCCO5)nc3)[nH]c2cc1C | -68* | ? | -16% | .
CCC1CCCCN1C(=O)CCC(=O)Nc1nnc(C(F)(F)F)s1 (stereo not given) | 18 | . | . | -1%
COC(=O)c1ccc(/C=N/NC(=O)c2cccc(F)c2)cc1 | 47 | ? | ? | 22%
COc1ccc(F)cc1C(=O)C1CCCN(Cc2c[nH]c3ccccc23)C1 (stereo not given) | ? | . | . | -25%
SMILES | HCMV inh | Marburg entry inh | LASV entry inh | FMDV inh
CNC(=O)[C@H]1O[C@@H](n2cnc3c(NCc4cccc(I)c4)nc(Cl)nc32)[C@H](O)[C@@H]1O | 44 | . | . | -20%
O=C(C(=O)N1CCC(c2ccccc2)CC1)c1ccc(F)c(F)c1 | -62* | . | . | 10%
COc1cc(C(=O)Nc2nc(-c3ccc(F)cc3)cs2)ccc1OCC(=O)N1CCOCC1 | ? | ? | ? | -63%
CCN(CC)c1ccc(N=C2C(=O)Nc3ccccc32)cc1 | -96* | ? | -26% | -22%
Cc1ccc(S(=O)(=O)N(Cc2ccccc2)c2ccccc2C(=O)NCc2ccco2)cc1 | -19 | ? | ? | .
CCOC(=O)c1c(C)[nH]c(-c2csc(N)n2)c1C | -81* | ? | ? | 49%
